# Hits are enriched below; roughly 3.7% of the tested compounds scored in any of these assays.
# MazF activator: activators of E. coli MazEF toxin-antitoxin RNase, primary screen, biochemical, fluorescence, uHTS; FAM/BHQ RNA-DNA oligo cleavage fluorescence, 5 h; activation, % at 20 µM; 0.32% of 350,000 active; in the data active means activation above about 50%
# BoNT A protease: BoNT/A light chain protease inhibitors, primary screen, biochemical, flow cytometry, MLPCN library | 0.17% of 360,000 active | inhibition, % at 10 µM | multiplex microsphere protease substrate cleavage; further: plate controls were buffer without enzyme for full effect and enzyme alone for no effect
# Bead autofluor: flagged as autofluorescent in microsphere protease counterscreen. fluorescence intensity (no concentration beside the values). AID 624483. 3.1% of 360,000 active. compound autofluorescence counterscreen, microsphere flow cytometry; stronger effect = higher value; in the data active means fluorescence intensity above about 16000; inconclusive means no clear call, values can overlap the other calls
# Anthrax LF prot: Bacillus anthracis LF protease inhibitors, primary screen, biochemical, multiplex microsphere, MLPCN library; inhibition, % at 10 µM; AID 588501, 2011; Lethal factor (Bacillus anthracis), P15917; 0.12% of 360,000 active; multiplex microsphere protease cleavage assay; further: plate controls were buffer without enzyme for full effect and enzyme alone for no effect
# BoNT F protease: BoNT/F light chain protease inhibitors, primary screen, biochemical, flow cytometry, MLPCN library; 0.22% of 360,000 active; AID 588497, 2011; inhibition, % at 10 µM; Multiplex microsphere protease cleavage assay; in the data active means inhibition above about 35%, passing the limit was not always enough; inconclusive means no clear call, values can overlap the other calls; further: plate controls were buffer without enzyme for full effect and enzyme alone for no effect
# The depositor's hits bear a star; ? = inconclusive; nt = no result given. Unless noted, no stated cut-off is given here; in the data, active means inhibition above about 30%; inconclusive means no clear call, values can overlap the other calls; inactive means below that.
SMILES,MazF activator,BoNT A protease,Bead autofluor,Anthrax LF prot,BoNT F protease
C=CCSc1nc(N)c(C#N)c(-c2ccccc2)c1C#N,-13.3,4.3,21076*,-1.9,5.2
O=C(c1ccc(Cl)s1)N1CCc2ccccc21,-6.8,-1.8,20271*,1.0,-3.8
Oc1ccc(Cl)cc1C=Nc1ccccc1Br,-3.5,0.1,2081,0.6,-1.1
Cc1ccc(NCN2C(=O)C3CC=C(Cl)CC3C2=O)cc1 (centres undefined),2.1,-0.3,2906,-0.7,-3.3
O=C(c1cccs1)N1CCCC(c2nc3c(nnn3Cc3ccccc3Cl)c(=O)[nH]2)C1 (centres undefined),-0.1,-0.8,4509,0.7,-7.6
COC(=O)c1cc(C(=O)Nc2ccc(C)cn2)cc([N+](=O)[O-])c1,1.5,?,22666*,1.7,-2.2
Cc1cccc(/C=N/NC(=O)c2cc(Br)ccc2OCc2ccccc2)n1,125.2*,-6.6,4236,-8.6,-25.2
O=C(Nc1cccc2c1CCCC2)c1ccco1,-0.7,9.6,20290*,-4.5,5.1
Cc1ccc(S(=O)c2ccc(C)cc2)cc1,3.1,?,20056*,-0.1,-1.8
O=C(N/N=C/c1ccc(OCc2ccccc2)cc1)c1cccs1,13.1,2.5,20999*,-8.8,5.5
CCCn1cc(CN2CCC(n3nccc3NC(=O)CCOc3ccccc3)CC2)c(C)n1,-0.3,0.1,5237,-4.0,-3.0
O=C(c1cccc(C(F)(F)F)c1)N1CCC(O)(CS(=O)(=O)Cc2ccccc2Cl)CC1,-14.3,?,20377*,0.6,-3.4
O=C(Nc1cccnc1)Nc1ccc(Br)cc1Cl,3.9,-0.5,16594*,-3.3,-2.0
CN(CC(=O)Nc1ccccc1C(=O)NC1CC1)Cc1cccs1,7.1,0.3,4052,0.7,-2.4
COc1cc2c(cc1OC)CN(CC(=O)NC(=O)NCc1ccccc1)CC2,6.9,1.1,5799,-3.9,-5.7
Cc1ccc(Cn2c(CN3CCOCC3)nc3c2c(=O)[nH]c(=O)n3C)cc1,0.9,4.5,22053*,-1.6,1.7
O=C1c2ccccc2C(Nc2ccc(S(=O)(=O)N3CCCCCC3)cc2)N1c1ccccn1 (centres undefined),93.8*,-1.2,6222,-4.9,-19.3
O=C1c2ccccc2C(=O)N1OCc1ccccc1,3.6,0.5,9173,-2.0,0.9
Cc1cc(C)n(CC(O)COCc2ccco2)n1 (centres undefined),2.1,?,23131*,-2.1,-1.5
Cc1ccccc1CCNC(=O)c1ccc(Cl)c(S(=O)(=O)N2CC(C)OC(C)C2)c1 (centres undefined),3.9,nt,nt,nt,nt
COCCCNC(=O)Cn1nc(-c2ccccc2OC)ccc1=O,-3.6,0.2,3014,1.2,3.9
CN(C(=O)c1cccc(NC(=O)Cc2cccc([N+](=O)[O-])c2)c1)C1CCCC1,-13.9,-0.2,3764,-3.5,1.4
Cn1c(/C=C/c2ccccc2)nc2ccccc21,0.3,-0.4,4364,-1.8,3.4
Nc1c(Br)cc2c([nH]c(=O)c3ccccc32)c1Br,13.2,2.0,3528,5.6,-5.9
Cc1nc(-n2nnc3ccccc32)c2c3c(sc2n1)CCCC3,-6.3,0.7,10359,-4.4,2.0
SMILES,MazF activator,BoNT A protease,Bead autofluor,Anthrax LF prot,BoNT F protease
N#C/C(=C\c1ccccc1)C(=O)Nc1ccccn1,21.6,-2.0,3958,-17.1,39.8*
O=C(NCCCO)C12CC3CC(CC(C3)C1)C2,5.1,0.1,7533,-1.5,-1.5
COc1ccc(NC(=S)N2CCN(c3ccc4c(c3)C3CCN(C(=O)OCc5ccccc5)C4C3)CC2)c(OC)c1 (centres undefined),nt,0.0,4185,-8.8,-9.0
CC1CN(c2cc3nccnc3cc2F)CC(C)O1 (centres undefined),5.4,?,16271*,0.6,1.3
CCCCNC(=O)CCC(=O)Nc1ncc(-c2ccc(C)cc2)n1C,-2.6,?,20268*,0.5,-0.8
CCOc1ccccc1N1CCN(Cc2ccc(OC)c(OC)c2OC)CC1,-2.2,?,21368*,-4.0,4.8
COc1ccc(NC(=O)c2cc(C3CCCCN3C(=O)OCCF)on2)c(C)c1 (centres undefined),nt,-0.7,3772,-4.2,-5.7
